Whole data set: some 8,300 sequences, median “log2 fold change of degron read counts, EGFP-low vs EGFP+ sorted cells (limma voom), compound-induced degradation” near -1.1, cut for the highest 2% near 3.2. The sample holds the highest values, similar sequences and a random draw of the others, so the mix is not that of the screen.
T1: CRBN, Q96SW2
T1 chain: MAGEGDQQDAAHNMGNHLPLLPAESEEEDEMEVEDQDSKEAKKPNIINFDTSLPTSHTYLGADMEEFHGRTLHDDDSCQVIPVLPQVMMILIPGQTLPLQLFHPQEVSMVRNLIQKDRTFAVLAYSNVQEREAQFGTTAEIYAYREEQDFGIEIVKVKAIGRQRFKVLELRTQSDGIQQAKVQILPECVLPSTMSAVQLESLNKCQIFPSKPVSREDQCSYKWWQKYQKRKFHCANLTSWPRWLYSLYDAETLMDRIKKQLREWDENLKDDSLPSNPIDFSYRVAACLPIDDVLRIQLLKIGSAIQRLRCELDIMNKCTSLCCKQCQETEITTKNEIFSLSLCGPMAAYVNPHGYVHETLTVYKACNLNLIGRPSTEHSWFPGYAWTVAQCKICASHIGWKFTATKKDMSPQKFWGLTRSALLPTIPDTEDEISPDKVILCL


Target: T1, CRBN, Q96SW2
Assay: log2 fold change of degron read counts, EGFP-low vs EGFP+ sorted cells (limma voom), compound-induced degradation; higher = more compound-induced degradation of the degron-EGFP fusion; degrons are variants of IKZF1/3 zinc finger 2; compound dose not given here
Details: Jurkat, 18 h
[1] = compound: compound 19 (5-tert-butyl-thalidomide)
[2] = compound: compound 22 (5-morpholino-thalidomide)
[3] = compound: compound 33 (diphenyl IMiD analogue)
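Further: pooled lentiviral library of zinc finger degron-EGFP fusions in mCherry-positive Jurkat cells, FACS-sorted after compound exposure, with degron abundance counted by next-generation sequencing.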

Sequence	log2 fold change of degron read counts [1]	log2 fold change of degron read counts [2]	log2 fold change of degron read counts [3]	log2 fold change of degron read counts (compound: thalidomide)
FACNICGACFTQKGNLLRHIKL [46F_47A_49N_50I_52G_53A_54C_55F_67L_, Q9UKT9]	2.13	1.95	0.735	-0.49
FKCEICGRRFTQKGNLLRHIKL [46F_47K_49E_50I_52G_53R_54R_55F_67L_, Q9UKT9]	-2.87	-3.55	-3	-1.89
FDCSVCGHIFTQKGNLLRHIKL [46F_47D_49S_50V_52G_53H_54I_55F_67L_, Q9UKT9]	-1.69	-1.84	-1.76	-1.28
FMCPICGAWFTQKGNLLRHIKL [46F_47M_49P_50I_52G_53A_54W_55F_67L_, Q9UKT9]	-1.26	-0.611	1.3	-0.221
FDCPICGAEFTQKGNLLRHIKL [46F_47D_49P_50I_52G_53A_54E_55F_67L_, Q9UKT9]	-0.0781	-0.933	1.14	0.579
FDCNVCGALFTQKGNLLRHIKL [46F_47D_49N_50V_52G_53A_54L_55F_67L_, Q9UKT9]	-2.45	-2.67	-0.75	-0.856
FRCPICGHEFTQKGNLLRHIKL [46F_47R_49P_50I_52G_53H_54E_55F_67L_, Q9UKT9]	-2.68	-2.48	-1.5	-1.35
FTCEQCGAHFTQKGNLLRHIKL [46F_47T_49E_50Q_52G_53A_54H_55F_67L_, Q9UKT9]	-1.82	-1.63	-0.151	-0.624
FVCNQCGHNFTQKGNLLRHIKL [46F_47V_49N_50Q_52G_53H_54N_55F_67L_, Q9UKT9]	-3	-3.4	-2.99	-3.15
FMCEICGAKFTQKGNLLRHIKL [46F_47M_49E_50I_52G_53A_54K_55F_67L_, Q9UKT9]	0.747	-0.267	0.58	1.27
FICEICGAKFTQKGNLLRHIKL [46F_47I_49E_50I_52G_53A_54K_55F_67L_, Q9UKT9]	0.419	2.07	0.709	2.61
FRCEICGAKFTQKGNLLRHIKL [46F_47R_49E_50I_52G_53A_54K_55F_67L_, Q9UKT9]	-0.269	-0.354	0.56	1.68
FACEICGAKFTQKGNLLRHIKL [46F_47A_49E_50I_52G_53A_54K_55F_67L_, Q9UKT9]	3.82	1.86	-1.82	1.35
FVCEICGAKFTQKGNLLRHIKL [46F_47V_49E_50I_52G_53A_54K_55F_67L_, Q9UKT9]	1.42	1.89	0.387	3.07
FWCEICGAKFTQKGNLLRHIKL [46F_47W_49E_50I_52G_53A_54K_55F_67L_, Q9UKT9]	3.96	3.75	1.53	1.31
FGCEICGAKFTQKGNLLRHIKL [46F_47G_49E_50I_52G_53A_54K_55F_67L_, Q9UKT9]	3.49	1.63	-1.11	1.73
FTCEICGAKFTQKGNLLRHIKL [46F_47T_49E_50I_52G_53A_54K_55F_67L_, Q9UKT9]	0.913	1.9	0.245	2.71
FFCNQCGAAFTQKGNLLRHIKL [46F_47F_49N_50Q_52G_53A_54A_55F_67L_, Q9UKT9]	-1.05	-0.697	-0.811	-1.91

— the supplement of paper PMC12645437, “Orthogonal IMiD-Degron Pairs Induce Selective Protein Degradation in Cells” (ACS Chemical Biology, 2025)
